Drawing on PubChem BioAssay AID2599 (Sanford-Burnham Center for Chemical Genomics, 2010), this text covers inhibition for 99 molecules.

Out of some 330,000 compounds screened, about 5,800 (1.8%) were called active. Only a selection was taken, and actives are over-represented in it overall. Values without a mark were called inactive.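 How the source made its calls: active means inhibition above about 50% at the single tested dose (limit read from the data); inactive means the rest.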

The target of the assay is Sentrin-specific protease 6 (Homo sapiens) (UniProt Q9GZR1). Briefly: inhibition of human SENP6 catalytic domain – biochemical, luminescence, uHTS, primary screen (AID 2599).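 Further: plate controls were DMSO wells with enzyme for no effect and DMSO wells lacking enzyme for full effect.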 Conditions: Recombinant SENP6 catalytic domain, aminoluciferin luminescence; at 10 µM; active compounds read high.
Sentrin-specific protease 6 (Homo sapiens), sequence (Q9GZR1 628-1112 limits assumed): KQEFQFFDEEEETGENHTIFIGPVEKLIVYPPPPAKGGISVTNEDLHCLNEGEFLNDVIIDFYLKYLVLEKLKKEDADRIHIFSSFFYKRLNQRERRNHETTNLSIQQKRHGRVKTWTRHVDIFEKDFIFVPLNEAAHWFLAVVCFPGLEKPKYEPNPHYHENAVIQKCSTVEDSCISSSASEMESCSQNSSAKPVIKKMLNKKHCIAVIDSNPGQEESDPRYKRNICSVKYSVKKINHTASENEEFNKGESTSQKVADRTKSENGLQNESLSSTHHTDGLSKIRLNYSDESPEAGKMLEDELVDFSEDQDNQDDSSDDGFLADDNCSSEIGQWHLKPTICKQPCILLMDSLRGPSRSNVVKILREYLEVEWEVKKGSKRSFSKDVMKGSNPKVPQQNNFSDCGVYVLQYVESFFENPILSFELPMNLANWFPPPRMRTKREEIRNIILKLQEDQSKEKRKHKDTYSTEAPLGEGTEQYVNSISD
Take `CCOc1ccc(S(=O)(=O)N2CCC(C(=O)OCc3ccc(OC)cc3)CC2)cc1`: the inhibition – broadly, the drop in the measured response relative to a control, in per cent – is -11.1%. As for `O=C(c1ccc(F)cc1)n1cc(C(=S)N2CCOCC2)c2ccccc21`, the figure is 5.26%; as for `O=C(ON=C1CCN(S(=O)(=O)c2ccccc2)CC1)c1ccc(Cl)cc1`, 55.9% (active). `O=C(NCC1CCCO1)c1ccc(S(=O)(=O)Nc2ccc(F)cc2)cc1` (centres undefined): the inhibition is -0.148%. `O=C(OCC(=O)N1CCCC1)c1ccco1`: the inhibition is -23.3%. For the molecule `O=C(Cc1ccccc1)Nc1c(Cl)ccc2nsnc12`, the inhibition is -21.2%. As for `OCCNc1nc(Nc2ccc(Cl)c(Cl)c2)nc2ccccc12`, the figure is 13.5%; as for `Nc1ccc2nn(-c3ccc(Cl)cc3)nc2c1`, 95% (active); as for `N#CC1=C(N)C(C#N)(C#N)[C@H](c2ccsc2)[C@H]2COCC=C12`, -0.527%.

With `CC(=NCc1ccco1)C1=C(O)c2ccccc2C1=O`, the inhibition was 18.6%. To `O=C(NCC1CCCO1)c1cc2c(s1)CCCC2` (centres undefined) belongs 6.51%; to `CCS(=O)(=O)c1ccc(C(=O)NC)c(Cl)c1Cl`, 5.83%. As for `C[n+]1ccc(C(=O)NCc2ccccc2)cc1`, the figure is -12.9%; as for `CC(C)(C)C(=O)NCCCNc1ccc([N+](=O)[O-])cc1`, -25.9%; as for `COC(=O)c1c(NC(=O)COc2ccc(Cl)cc2Cl)sc2c1CC(C)(C)NC2(C)C`, -10.5%. To `CCc1nnc(NC(=O)CSc2nnnn2-c2cccc(C(C)=O)c2)s1` belongs -12.9%. Consider `Cc1ccc(-c2ccnc3nc(Sc4ncc(C(F)(F)F)cc4Cl)nn23)cc1`, for which the inhibition was 3.77%. Consider `Cc1cc(NC(=O)Nc2ccccc2[N+](=O)[O-])no1`, for which the inhibition is 54% (active). Turning to `Nc1ccn(CC(=O)N2CCN(c3ccccn3)CC2)c(=O)n1`, the inhibition is -3.83%. In the case of `COc1cc(SC)ccc1C(=O)Nc1nc(C)cs1`, the inhibition was 97.3% (active). To `Cc1cccc(C(=O)Nc2nnc(S(=O)(=O)N3CCCCCC3)s2)c1` belongs 33.1%. As for `O=C(c1cnn2ccccc12)N1CCc2ccccc21`, the figure is 51% (active). As for `N#Cc1cc([N+](=O)[O-])ccc1NCC1CCCO1` (centres undefined), the figure is -15.1%.

In the case of `CC(OC(=O)Cc1ccc(F)cc1)C(=O)N1CCc2ccccc21` (centres undefined), the inhibition was 8.22%. With `Cn1c(-c2ccco2)nc2cc3ccccc3cc21`, the inhibition is 98.6% (active). Take `Cc1ccccc1C(OCCN(C)C)C1CCCCC1` (centres undefined): the inhibition is -10.8%.

On to `CC(C(=O)N1CCc2ccccc21)N(C)CC(=O)Nc1ccc(F)cc1` (centres undefined), for which the inhibition is -18.7%. To `CNC(=O)C1CC(=O)N(c2ccc(OCC(=O)Nc3ccccc3C)cc2)C1` (centres undefined) belongs -8.41%; to `CC1(C)CC(=O)c2c(n(S(=O)(=O)c3ccccc3)c3ccc(NS(=O)(=O)c4ccccc4)cc23)C1`, 6.92%; to `Cc1cc(Nc2ccc(Br)cc2)nc2ccccc12`, 0.575%. As for `O=C(NCCN1CCCC(O)C1)c1cc(COc2c(F)cccc2F)on1` (centres undefined), the figure is 4.9%; as for `CN(C)S(=O)(=O)c1ccc(N2CCCC2)c(C(=O)Nc2cccc(F)c2)c1`, -13.9%; as for `C=C(C)CSc1nc(N)c2c3c(sc2n1)CCC3`, 1.28%.

In the case of `COc1cccc(CNn2cn[nH]c2=S)c1OCc1ccccc1`, the inhibition is -3.63%. As for `CC(C)C(NC(=O)c1cccc(S(=O)(=O)N2CCOCC2)c1)C(=O)NCCc1ccccn1` (centres undefined), the inhibition was 0.86%. With `O=C(/C=N/O)Nc1ccccc1`, the inhibition is -8.91%. `CC(=O)c1sc(N/N=C\c2ccc(C)cc2)nc1C`: the inhibition is 23.9%. As for `Cc1ccc(-c2cc(C(=O)N/N=C/C=C/c3ccccc3)n[nH]2)o1`, the figure is 1.41%; as for `COc1cc2ccccc2cc1C(=O)Nc1ccncc1`, -5.66%. In the case of `CC(C)C(=O)Nc1ccc(C(=O)NNC(=O)c2cccs2)cc1`, the inhibition was 3.9%. Regarding `CSc1ccc(/C=N/NC(=O)c2cccc(Cl)c2)cc1`, the inhibition was 94.4% (active). For the molecule `O=C(c1ccc2nc(N3CCOCC3)sc2c1)N1CCN(c2ccc(Cl)cc2)CC1`, the inhibition is -6.6%.

As to `O=C(CN(c1ccc2c(c1)OCCO2)S(=O)(=O)c1ccccc1)Nc1ccc2c(c1)OCO2`, the inhibition was 12.2%.

Regarding `O=C(Nc1ccc2c(c1)CCC2)c1cccc(S(=O)(=O)N2CCN(c3ccc(F)cc3)CC2)c1`, the inhibition is -2.68%.

Consider `O=C(CN1C(=O)CC(c2ccccc2)=Nc2ccccc21)NC1CCCCC1`, for which the inhibition is -12%.

For `CC(C)c1cc(C(=O)N/N=C/C(Br)=C/c2ccccc2)n[nH]1`, the inhibition was 2.83%. As for `COc1ccccc1-n1nnnc1S(=O)(=O)Cc1ccc(Cl)cc1`, the inhibition is -13.9%. `COc1ccccc1OCc1nc2ccccc2s1`: the inhibition was 94.1% (active).

As to `Brc1ccc(-c2noc(-c3ccccc3)n2)o1`, the inhibition was -29.7%. To `CC(C)c1ccc(C(=O)OC2CCOC2=O)cc1` (centres undefined) belongs -5.48%; to `CCCOc1ccc(N2C(=O)CC(N(CCc3ccc(S(N)(=O)=O)cc3)C(C)=O)C2=O)cc1` (centres undefined), -12.7%. In the case of `Cc1ccc(NC(=O)CN(C)CC(=O)Nc2cccc(F)c2)cc1[N+](=O)[O-]`, the inhibition is -3.74%. As for `CC(=O)c1sc(NC(=O)c2ccc(C)cc2)nc1C`, the figure is 62% (active).

`CC(=O)N1C(C)c2ccccc2C(C)(C)CC12CCCCC2` (centres undefined): the inhibition was 5.42%. With `Cc1ccc(C(=O)N/N=C/c2cccc3ccccc23)cn1`, the inhibition is -7.6%. For the molecule `COc1cc(SC)ccc1C(=O)NCCOc1ccccc1Cl`, the inhibition was 13.4%.

For `CC(C)OC(=O)C(C#N)c1nc2ccccc2nc1N1CCN(Cc2ccccc2)CC1` (centres undefined), the inhibition is 6.5%. For the molecule `COC(=O)c1scc(S(=O)(=O)C(C)(C)C)c1-n1cccc1`, the inhibition was -3.91%.

On to `Cc1cccc(CSc2nc3c(c(=O)n2C)SCC3)c1`, for which the inhibition was 21.2%. Consider `Cn1cccc1C(=O)OCC(=O)NCCc1ccccc1`, for which the inhibition is 2.46%. For the molecule `COc1cc(NC(=O)CSc2ccc(-c3cccnc3)nn2)cc(OC)c1`, the inhibition was 4.11%.

For the molecule `CCOc1ccc(OCC)c(NC(=O)CSc2nnc(Cn3cnc4ccccc43)n2C)c1`, the inhibition is 3.46%.

With `Cc1cnc(NC(=O)C2CCCC2)s1`, the inhibition was 8.65%. In the case of `Cc1ccnc(-n2sc3ccccc3c2=O)n1`, the inhibition was 2.11%. As for `Nc1c(C(=O)OCC(=O)Nc2ccc(OC(F)F)cc2)[nH]c(=O)[nH]c1=O`, the figure is 4.9%. To `O=C(Nc1ccncc1)c1cc2ccccc2o1` belongs 63.5% (active); to `CN(C)CCCNC(=O)c1cc(C(=O)Cc2ccc(Cl)cc2)c[nH]1`, -9.62%; to `CNC(=S)N/N=C/c1ccc(OCc2ccccc2)c(Br)c1`, -0.485%. Regarding `COc1cc2c3c(c1)/C(=C1/SC(=S)NC1=O)C(=O)N3C(C)(C)C=C2C`, the inhibition is 24.2%. As for `O=C1c2ccccc2NC(c2ccc(-c3cccc(Cl)c3)o2)N1O` (centres undefined), the figure is 2.11%; as for `O=C(Nc1sc2c(c1C(=O)O)CCC2)c1ccccc1F`, 94% (active). Take `CCCCN(CC)C(=O)C1CCCN(S(=O)(=O)c2cccc3nsnc23)C1` (centres undefined): the inhibition was 8.83%.

For `Cc1ccc(/C=N/NC(=S)Nc2cccc(S(=O)(=O)N(C)C)c2)o1`, the inhibition is -0.431%. `CC(C)c1nc(SCC(=O)NC(=O)NC(C)(C)C)n[nH]1`: the inhibition was -25.6%.

In the case of `Cc1ccc(-n2cc3ccc([N+](=O)[O-])cc3n2)cc1`, the inhibition was 86.9% (active). To `Cc1cc(C(=O)NNC(=O)c2ccccc2O)c(C)o1` belongs 0.955%.

Regarding `Cc1cccc(/C=N/NC(=O)CNc2cccc3ccccc23)n1`, the inhibition is 78.3% (active).

As to `COc1ccc(-c2oc3ncn(Cc4ccco4)c(=N)c3c2-c2ccc(OC)cc2)cc1`, the inhibition was -13.1%. To `Cn1c(Nc2cccc(Cl)c2)nc2ccccc21` belongs 21.9%. To `O=[N+]([O-])c1ccc2nc(-c3ccccn3)[nH]c2c1` belongs 55.5% (active); to `O=C(Cc1ccc(F)cc1)N1CCN=C1SCc1cccc([N+](=O)[O-])c1`, 4.91%. As for `O=C(CCN1C(=O)[C@H]2CC=CC[C@H]2C1=O)NCc1nc(-c2ccccc2)no1`, the figure is -11%; as for `CCc1ccc(N(C(=O)c2csnn2)C(C(=O)NC2CCCCC2)c2cccnc2)cc1` (centres undefined), -39%. Take `Cc1ccc2c(c1)N(CC(=O)N(Cc1ccccn1)Cc1ccco1)C(=O)C(C(C)C)O2` (centres undefined): the inhibition is -1.99%. For `O=c1c2cc(-c3ccccc3)sc2nc2n1N=C(c1cccs1)CS2`, the inhibition was 73.2% (active). As for `COc1ccc(OCC(=O)Nc2nnc(-c3ccco3)s2)cc1`, the inhibition was -16.6%. Consider `OCC[C@H]1C[C@H](O)[C@@H](O)[C@]2(CCCCO2)O1`, for which the inhibition is -7.27%. As for `C/C(=N\NC(=O)c1ccc(C)cc1)C1C(=O)c2ccccc2C1=O`, the figure is 92.3% (active). To `CCOC(=O)c1cccnc1NC(=O)c1ccncc1` belongs -2.78%. To `COC(=O)c1c(NC(=O)c2ccccc2F)sc2c1C(C(=O)OC)CC2` (centres undefined) belongs -5.07%; to `COc1ccc(NC(=O)C2C3C=CC(C3)C2C(=O)NCc2ccccn2)c(OC)c1` (centres undefined), 10.4%; to `C=CCC(NC(=O)Cc1ccccc1)C(=O)NCCC` (centres undefined), -9.67%.

For `CCCCC(CC)C(=O)Nc1ccc(Cl)cn1` (centres undefined), the inhibition is 0.311%.

Consider `COc1ccccc1CCNC(=O)CSc1nnc2ccc(-c3cccnc3)nn12`, for which the inhibition is 17%. On to `CCCc1ccc(OCc2ccc(C(=O)N/N=C/c3cccc([N+](=O)[O-])c3)o2)c(OC)c1`, for which the inhibition is -3.27%.

In the case of `CCC(=O)Nc1ccc(C(=O)Nc2cccc(OC)c2)cc1`, the inhibition was 51.2% (active). For `COc1cc(/C=C(\C#N)c2nc3ccccc3[nH]2)ccc1O`, the inhibition is 92.4% (active). As for `Cc1c(NC(=O)CSCc2ccccc2)cccc1C(=O)O`, the figure is 9.84%; as for `COc1ccccc1C(=O)Nc1ccc(NC(=O)c2ccco2)c(C)c1`, 66.3% (active).
